Records with an inconclusive call do not appear. The source made the active and inactive calls. Calls follow the shape of the dose curve; as a rule, active = well fitted curve in either direction with a large enough effect; inconclusive = small, poorly fitted or top-dose-only effect; inactive = no such curve, though single readings can be large or run the other way.
Each compound was assayed against Lysosomal alpha-glucosidase (Homo sapiens) (UniProt P10253) (assay: Confirmation of Inhibitors and Activators of Purified Human alpha-Glucosidase Using an Alternate Red Fluorescent Susbtrate). Settings: purified enzyme, red fluorogenic substrate; series mostly up to 63.4 µM.
Method in brief: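 Concentration series tested against 4 nM purified human enzyme, pH 5.0 citrate buffer with Tween-20; 400 uM resorufin glycoside substrate, 20 min room temperature, NaOH/glycine stop. Fluorescence normalized to no-enzyme and full-activity controls; Hill-equation AC50.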

Row | SMILES | Potency
1 | CC(=O)c1ccc(N2CCN(S(=O)(=O)c3ccc4c(c3)C(Cl)(Cl)C(=O)N4)CC2)cc1 | 41.1 µM [inhibitor] (active)
2 | Cc1ccc(S(=O)(=O)N2CCN(C(=O)N(c3ccccc3)c3ccccc3)CC2)cc1 | inactive
3 | CCCN1CNc2c(c(=O)[nH]c(=S)n2CCc2cc(OC)ccc2OC)C1 | 6.31 µM (active)
4 | CCCN1CNc2c(c(=O)[nH]c(=S)n2CCc2ccc(C)cc2C)C1 | 2.82 µM (active)
5 | CCCN1CNc2c(c(=O)[nH]c(=S)n2CCc2cccs2)C1 | 7.94 µM (active)
6 | CC(=O)c1ccc(N2CCN(S(=O)(=O)c3ccc4[nH]c(=O)oc4c3)CC2)cc1 | inactive
7 | CCCN1CNc2c(c(=O)[nH]c(=S)n2CCc2ccccc2Cl)C1 | 2.51 µM (active)
8 | CCCN1CNc2c(c(=O)[nH]c(=S)n2CCc2cc(Cl)ccc2Cl)C1 | 0.794 µM (active)
9 | CCCCN1C[C@H](O)[C@@H](O)[C@H](O)[C@H]1CO | inactive
10 | O=C1Cc2cc(S(=O)(=O)N3CCN(c4ccc([N+](=O)[O-])cc4)CC3)ccc2N1 | 3.26 µM [inhibitor] (active)
11 | CCCN1CNc2c(c(=O)[nH]c(=S)n2CCc2ccc(Cl)cc2)C1 | 11.2 µM (active)
12 | CCCN1CNc2c(c(=O)[nH]c(=S)n2CCc2ccc3c(c2)OCCO3)C1 | 1.12 µM (active)
13 | CC(=O)c1ccc(N2CCN(C(=O)c3ccc4c(c3)CCC(=O)N4)CC2)cc1 | inactive
14 | CCCN1CNc2c(c(=O)[nH]c(=S)n2CCc2cc(Cl)cc(Cl)c2)C1 | 2 µM (active)
15 | CC(=O)c1ccc(N2CCN(S(=O)(=O)c3ccc4c(c3)CCC(=O)N4)CC2)cc1 | inactive
16 | CCCN1CNc2c(c(=O)[nH]c(=S)n2CCc2ccccc2C)C1 | 8.91 µM (active)
17 | OCC1NCC(O)C(O)C1O (stereo not given) | inactive
18 | OC[C@H]1NC[C@@H](O)[C@@H]1O | inactive
19 | CC(=O)c1ccc(N2CCN(S(=O)(=O)c3ccc4c(c3)oc(=O)n4C)CC2)cc1 | inactive
20 | CCCN1CNc2c(c(=O)[nH]c(=S)n2CCc2cccc(OC)c2OC)C1 | 10 µM (active)
21 | CC(O)[C@@H](O)[C@H]1CNc2nc(N)[nH]c(=O)c2N1 (stereo not given in full) | inactive
22 | CCCN1CNc2c(c(=O)[nH]c(=S)n2CCc2ccsc2)C1 | 25.1 µM (active)
23 | CCCN1CNc2c(c(=O)[nH]c(=S)n2CCC(C)(C)C)C1 | inactive
24 | COc1ccc(CCc2c[nH]c(=O)c3cncnc23)cc1OC | inactive
25 | CC(=O)c1ccc(N2CCN(S(=O)(=O)c3ccc4c(c3)OCC(=O)N4)CC2)cc1 | inactive

— PubChem BioAssay AID2110 (National Center for Advancing Translational Sciences (NCATS), 2009)
